Compounds without any hit were thinned out: in the full panel of roughly 83,000, 20% have a hit.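 Single-concentration screen, 48 h exposure, 96-well plates. Endpoint: percent growth. Below 10 = active.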 Unmarked numbers belong to inactive results. The source made the active and inactive calls.

This passage reports growth results from PubChem BioAssay (NCI).

Some test systems named below: NCI-H23 lung; NCI-H226 lung; NCI-H322M lung; HOP-62 NSCLC; NCI-H460 lung; HOP-92 NSCLC; NCI-H522 lung; A549/ATCC NSCLC; 786-0 renal; COLO 205 colon; DU-145 prostate; K-562 leukemia; MALME-3M melanoma; MDA-MB-231 breast; RXF 393 renal; SF-268 CNS; SF-295 CNS; UACC-257 melanoma; M14 melanoma; SF-539 CNS.
What all share (assay): NCI-60 one-dose screen, 48 h (100 = growth as untreated, 0 = no growth, -100 = all killed)
Common to all, as to conditions: 10 µM unless noted

For `COc1ccc2nc3cc(Cl)ccc3c(N3CCN(c4nccc(NCc5ccccc5)n4)CC3)c2c1`, the growth in the assay on NCI-H23 lung is 73.2%; in the assay with NCI-H226 lung, 96.4%; in the assay on NCI-H322M lung, 89.4%; in the assay on HOP-62 NSCLC, 35.9%; in the assay on NCI-H460 lung, 89.9%; in the assay on HOP-92 NSCLC it was 69.1%. Besides, the growth in the assay with NCI-H522 lung was -0.14% (active); with A549/ATCC NSCLC it was 78.3%; in the assay with 786-0 renal, 79%; in the assay with COLO 205 colon, 82.1%; in the assay on DU-145 prostate, 78.7%; with K-562 leukemia, 33%. For the same compound, the growth in the assay on MALME-3M melanoma was 113%; with MDA-MB-231 breast, 67.5%; in the assay with RXF 393 renal it was 42.2%; in the assay with SF-268 CNS, 72.3%; in the assay with SF-295 CNS, 81.6%; in the assay on UACC-257 melanoma, 88%. Further, the growth with M14 melanoma is 96.3%.

Consider `O=C(Nc1ccc(Nc2cc(Nc3ccccc3)ncn2)cc1)Nc1cc(C(F)(F)F)ccc1F`, for which the growth is 77.5% in the assay on NCI-H23 lung; 94.7% in the assay on NCI-H226 lung; 61.9% in the assay with NCI-H322M lung; 68.6% in the assay with HOP-62 NSCLC; 69.8% with NCI-H460 lung; 49.3% in the assay with HOP-92 NSCLC. In addition, the growth with NCI-H522 lung is 24.5%; with A549/ATCC NSCLC it was 48.1%; in the assay with 786-0 renal, 84.4%; with COLO 205 colon, 64.4%; in the assay on DU-145 prostate, 65.7%; in the assay on K-562 leukemia, 56.1%. In addition, the growth in the assay with MALME-3M melanoma was 85.9%; in the assay on MDA-MB-231 breast, 56.9%; in the assay with RXF 393 renal, 61.2%; in the assay on SF-268 CNS it was 94.6%; in the assay with SF-295 CNS, 84.2%; with UACC-257 melanoma, 73.6%. The growth in the assay on M14 melanoma was 57.4%.

For `COc1cc(OC)c(/C=C/C(=O)c2c(OC)cc(OC)cc2OC)c(OC)c1`, the growth was 6.77% (active) with NCI-H23 lung; 36.1% with NCI-H226 lung; 21.4% with NCI-H322M lung; 27% in the assay with HOP-62 NSCLC; 5.86% (active) in the assay with NCI-H460 lung; 130% in the assay with HOP-92 NSCLC. Also, the growth is 2.82% (active) with NCI-H522 lung; 25.1% in the assay on A549/ATCC NSCLC; 29% with 786-0 renal; -6.76% (active) in the assay with COLO 205 colon; 25.1% with DU-145 prostate; 8.98% (active) in the assay on K-562 leukemia. Moreover, the growth with MALME-3M melanoma is 60.6%; with MDA-MB-231 breast, 39.1%; in the assay with RXF 393 renal, -14.7% (active); with SF-268 CNS, 22.1%; in the assay with SF-295 CNS it was 6.33% (active); in the assay with UACC-257 melanoma it was 52.2%. The growth in the assay with M14 melanoma is -33.5% (active).

For `CC/C=C\C[C@H](F)C/C=C1/C(=O)C=C[C@@H]1C/C=C\CCCC(=O)OC`, the growth with NCI-H23 lung was -12.6% (active); with NCI-H226 lung, 25.4%; in the assay on NCI-H322M lung it was 45.5%; in the assay with HOP-62 NSCLC, -25.8% (active); in the assay with NCI-H460 lung, 1.34% (active); with HOP-92 NSCLC, 68.9%. The growth with NCI-H522 lung is -26.8% (active); in the assay on A549/ATCC NSCLC, 24.3%; with 786-0 renal it was 5.15% (active); in the assay on COLO 205 colon it was -28.1% (active); in the assay with DU-145 prostate, 25.7%; in the assay on K-562 leukemia, -5.83% (active). In addition, the growth was -13.6% (active) in the assay with MALME-3M melanoma; 3.26% (active) in the assay with MDA-MB-231 breast; -45.5% (active) in the assay on RXF 393 renal; 26% in the assay on SF-268 CNS; 4.48% (active) in the assay on SF-295 CNS; -0.592% (active) in the assay on UACC-257 melanoma. In the assay with M14 melanoma, the growth is 1.2% (active).

`COc1ncc(-c2ccc3ncnc(Nc4cccc(Cl)c4)c3c2)cc1NS(C)(=O)=O`: the growth was 37.4% with NCI-H23 lung; 47.2% in the assay on NCI-H226 lung; -6.97% (active) in the assay on NCI-H322M lung; 56.6% in the assay on HOP-62 NSCLC; 28.3% in the assay on NCI-H460 lung; -14.7% (active) with HOP-92 NSCLC. Also, the growth is 33.3% with NCI-H522 lung; 15.8% with A549/ATCC NSCLC; 46.2% with 786-0 renal; 41.5% with COLO 205 colon; 27.4% in the assay on DU-145 prostate; 56.3% in the assay with K-562 leukemia. The growth with MALME-3M melanoma is -2.69% (active); in the assay with MDA-MB-231 breast, 43.8%; in the assay with RXF 393 renal, 7.92% (active); with SF-268 CNS, 44.8%; in the assay with SF-295 CNS, 32.1%; in the assay on M14 melanoma, 46.9%.

Consider `O=C1Nc2ccccc2/C1=C/C(=N/c1nnc(-c2ccc(Cl)cc2)s1)c1ccccc1`, for which the growth was 29.1% in the assay on NCI-H23 lung; 84.3% in the assay with NCI-H226 lung; 77% in the assay on NCI-H322M lung; 51.5% with HOP-62 NSCLC; 63.7% in the assay on NCI-H460 lung; 26.3% with HOP-92 NSCLC. The growth with NCI-H522 lung was -95.7% (active); in the assay with A549/ATCC NSCLC, 82.6%; in the assay on 786-0 renal it was -56.9% (active); with COLO 205 colon, 0.635% (active); in the assay with DU-145 prostate it was 30.5%; with K-562 leukemia, 8.67% (active). In addition, the growth in the assay on MALME-3M melanoma was -26.5% (active); in the assay with MDA-MB-231 breast, 35.5%; in the assay with RXF 393 renal it was -63.3% (active); in the assay with SF-268 CNS it was 55.9%; in the assay on SF-539 CNS, 27.9%; in the assay with M14 melanoma it was 52.2%.

Regarding `COc1ccc(/C=C2\N=C3SC=C(N)N3C2=O)cc1`, the growth was 23.6% in the assay with NCI-H23 lung; 51.6% in the assay on NCI-H226 lung; 46.6% in the assay with NCI-H322M lung; 40.2% in the assay with HOP-62 NSCLC; 17.3% in the assay with NCI-H460 lung; -8.02% (active) with HOP-92 NSCLC. Further, the growth with NCI-H522 lung was -54.5% (active); in the assay with A549/ATCC NSCLC, 32.8%; with 786-0 renal, 33.2%; in the assay with COLO 205 colon, 12.5%; with DU-145 prostate, 26.5%; in the assay on K-562 leukemia, 5.29% (active). Besides, the growth with MALME-3M melanoma is -15.3% (active); in the assay on MDA-MB-231 breast it was 42.5%; in the assay on RXF 393 renal it was -21.2% (active); in the assay on SF-268 CNS, 37.3%; in the assay on SF-539 CNS it was 26.7%; with M14 melanoma, 24.8%.

Regarding `Cn1cc(-c2nc(-c3c[nH]c4ccccc34)cs2)c2cccnc21`, the growth in the assay with NCI-H23 lung is 49.6%; with NCI-H226 lung, 65.9%; with NCI-H322M lung, 58.9%; in the assay on HOP-62 NSCLC, 33.3%; in the assay on NCI-H460 lung, 16.8%; in the assay with HOP-92 NSCLC, 30.4%. Moreover, the growth in the assay on NCI-H522 lung was -3.47% (active); with A549/ATCC NSCLC it was 34.2%; with 786-0 renal, 64.9%; with COLO 205 colon, -2.81% (active); with DU-145 prostate, 31.6%; with K-562 leukemia it was 18%. Besides, the growth with MALME-3M melanoma is 54.7%; with MDA-MB-231 breast, 30.6%; in the assay on RXF 393 renal it was 27.9%; with SF-268 CNS it was 52.4%; in the assay on SF-295 CNS, 11.5%; in the assay on UACC-257 melanoma, 61.5%. The growth in the assay on M14 melanoma was 19.6%.
